An excerpt weighted towards active compounds, which were near 5.7% of everything screened.
L3MBTL1 inh: L3MBTL1 (human) inhibition; AID 485360; AlphaScreen L3MBTL1–H3K9me1 peptide binding; 230,000 tested, 0.66% active; Potency, µM (titrated, usually from 57.1 µM), most hits filed as inhibitors; also: nearly all actives have a fitted effect of over 60% in size
Target sequence (Q9Y468 whole entry, looked up): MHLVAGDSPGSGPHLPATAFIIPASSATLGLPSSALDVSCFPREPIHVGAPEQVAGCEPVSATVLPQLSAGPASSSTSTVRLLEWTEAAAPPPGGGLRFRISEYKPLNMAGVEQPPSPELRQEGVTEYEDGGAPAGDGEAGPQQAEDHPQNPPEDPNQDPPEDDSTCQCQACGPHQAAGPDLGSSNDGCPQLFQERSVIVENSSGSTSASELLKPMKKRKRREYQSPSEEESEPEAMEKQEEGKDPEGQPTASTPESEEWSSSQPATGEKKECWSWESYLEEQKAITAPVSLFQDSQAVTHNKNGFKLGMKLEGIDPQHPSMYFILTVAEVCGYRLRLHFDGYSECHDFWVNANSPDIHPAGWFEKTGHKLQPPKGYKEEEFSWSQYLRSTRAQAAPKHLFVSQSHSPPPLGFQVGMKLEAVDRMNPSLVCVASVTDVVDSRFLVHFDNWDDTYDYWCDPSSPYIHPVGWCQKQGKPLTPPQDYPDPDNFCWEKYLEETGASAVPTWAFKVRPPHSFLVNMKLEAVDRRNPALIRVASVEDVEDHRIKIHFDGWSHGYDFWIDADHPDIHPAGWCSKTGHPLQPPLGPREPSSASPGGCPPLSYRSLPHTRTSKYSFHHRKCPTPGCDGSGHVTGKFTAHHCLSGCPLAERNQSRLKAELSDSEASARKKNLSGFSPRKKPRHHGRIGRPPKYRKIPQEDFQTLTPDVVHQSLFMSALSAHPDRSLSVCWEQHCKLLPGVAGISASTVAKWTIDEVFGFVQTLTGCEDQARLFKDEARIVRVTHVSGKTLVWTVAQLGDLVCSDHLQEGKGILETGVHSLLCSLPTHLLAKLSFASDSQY
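AlphaScreen proximity signal between nickel-chelate acceptor and streptavidin donor beads (final 10 ug/mL) reports binding of 50 nM L3MBTL1 to 75 nM biotin-H3 K9me1 peptide; complex incubated with compounds 30 min at room temperature; cefsulodin titration as control.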
KDM4E inh: blocks human JMJD2E demethylase activity | 230,000 tested, 1.6% active | JMJD2E catalytic domain, FDH-coupled NADH fluorescence (FDH is formaldehyde dehydrogenase) | AID 2147 | B2RXH2 | Potency, µM (titrated, usually from 57.1 µM), usual class: inhibitors; active = well fitted inhibition curve with a large enough effect, not every such curve was filed as active; inconclusive = small, poorly fitted or top-dose-only effect, or another doubt; inactive = no such curve, though single readings can be large or run the other way; also: nearly all actives have a fitted effect of over 50% in size
BAZ2B inh: inhibitors of human BAZ2B bromodomain; Potency, µM (doses to about 114 µM), usual class: inhibitors; 360,000 tested, 4.4% active; AlphaScreen BAZ2B-H3K14Ac peptide displacement; Q9UIF8; AID 504333; also: nearly all actives have a fitted effect of over 60% in size
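Compounds, titrated to a top concentration of 110 uM, were incubated 30 min at room temperature with preformed BAZ2B/acetyl-K14 H3 peptide complex (50 nM each). Proximity signal was measured by AlphaScreen after 20 min with beads.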
PI5P4K alpha inh: blocks human PI5P4K alpha kinase activity; 330,000 tested, 1.2% active; max response, %; P48426; AID 652105; PI5P4Kalpha enzyme, ADP-Glo luminescence, 60 min; hits give low values; active = max response of -50% or lower; inconclusive = between -30% and -50%; inactive = -30% or higher; also: value at the top dose of about 77 µM
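Human PI5P4Kalpha with substrate in 0.038 M HEPES pH 7.4, 0.28 mM EGTA, 0.1% CHAPS, 5% DMSO; reaction started with 5 microM ATP (final), 60 min at room temperature. ADP formed read by ADP-Glo luminescence.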
JMJD2A Tudor: JMJD2A Tudor domain (human) inhibition. Potency, µM (doses to about 114 µM), most hits filed as inhibitors. AlphaScreen JMJD2A-Tudor / H3K4me3 peptide binding. 390,000 tested, 4.4% active. AID 504339. O75164; also: nearly all actives have a fitted effect of over 50% in size
HP1b chromo inh: blocks HP1-beta chromodomain binding to methylated histone tails | P83916 | AlphaScreen HP1-beta / biotin-H3K9me3 peptide binding | Potency, µM (titrated, usually from 114 µM), hits mostly inhibitors | 390,000 tested, 0.56% active; also: nearly all actives have a fitted effect of over 70% in size
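AlphaScreen: HP1-beta (50 nM) preformed 30 min with biotin-H3(1-18)K9me3 peptide (50 nM) in PBS pH 7.4, 0.01% Tween-20. Compound added for 30 min at RT, then streptavidin donor/nickel chelate acceptor beads (10 ug/mL) for 30 min.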
Hits are given with their value; n = inactive; u = inconclusive; x = not tested or not shown; [ ] = remark or other dose. Unless noted, calls follow the shape of the dose curve; as a rule, active = well fitted inhibition curve with a large enough effect; inconclusive = small, poorly fitted or top-dose-only effect; inactive = no such curve, though single readings can be large or run the other way.

SMILES | L3MBTL1 inh | KDM4E inh | BAZ2B inh | PI5P4K alpha inh | JMJD2A Tudor | HP1b chromo inh
CC(=O)N1CCc2cc(S(=O)(=O)CCC(=O)N3CCN(c4ccccc4F)CC3)ccc21 | x | x | n | n | n | n
CCOC(=O)c1sc2ccccc2c1S(=O)(=O)Nc1ccc(N(C)C)cc1 | x | x | 20µM | x | 12.6µM | n
CCC1CCC2(CC1)NNC(=S)NN2 | x | u | u | n | 50.1µM | n
CCC(CC)c1nn2c(=O)cc(COc3ccc(NC(=O)c4ccc(C)cc4)cc3)nc2s1 | x | x | n | x | n | n
O=C(COc1ccc(Cl)cc1Cl)NC(=S)Nc1ccccc1C(=O)O | n | u | u | x | x | x
CCOc1ccc(C2=NC(c3cccs3)=Nc3ccc(CC)cc3N2)cc1OCC | x | x | 10µM | x | 25µM | u
CC(=O)c1cccc(NC(=O)c2ccc(Cl)c(S(=O)(=O)N3CCOCC3)c2)c1 | x | x | n | x | n | n
O=C(NCCCn1ccnc1)C(=O)NCC(c1cccnc1)N1CCN(c2ccc(F)cc2)CC1 (configuration not stated) | n | n | 50.1µM | n | n | n
COc1ccccc1CNC(=O)c1ccc(-c2nc(CN3CCc4ccccc43)c(C)o2)cc1 | x | x | n | x | u | n
O=C(CCCN1C(=O)/C(=C/c2cccc(Br)c2)SC1=S)NCCCN1CCOCC1 | x | x | 10µM | n | 45µM | n
C=CCn1c(-c2cc3cccc(OC)c3o2)n[nH]c1=S | n | u | u | u | 40µM | n
O=C(O)Cc1cccc2c(=O)cc(-c3ccccc3)oc12 | x | x | x | n | x | x
CSc1nsc(/C=C/Nc2ccc(C(=O)O)cc2)c1C#N | n | 22.4µM | 39.8µM | n | u | u
O=C1CN(CC(=O)N2CCCCC2)c2ccccc2O1 | n | n | n | n | n | n
C/C=C(\C)C(=O)Nc1cccc(C2=NOC3(C2)C[C@@H](C(N)=O)N(C(=O)c2ccccc2C(=O)c2ccccc2)C3)c1 (some centres not stated) | x | n | n | n | n | n
S=C1SCN(Cc2ccco2)CN1Cc1ccco1 | n | n | n | n | n | n
Oc1ccccc1C=NNC(=S)NC1CC2C=CC1C2 (configuration not stated) | x | x | x | n | x | x
Cc1cccc(N2CCC(N3CCN(C4CCCCC4)C(CCO)C3)CC2)c1C (configuration not stated) | 16µM | u | 45µM | n | n | n
CCCC[n+]1c(-c2ccc(Cl)cc2Cl)csc1Nc1ccccc1 | n | n | 12.6µM | n | 70.8µM | u
Cn1c(=O)c2c(nc(NCCCCO)n2Cc2ccccc2Cl)n(C)c1=O | x | x | n | x | n | n
O=C1CCn2c1c(O)c1ccccc1c2=O | x | x | x | n | 35µM | n
Cc1ncc(CO)c(/C=N/Nc2cccc(Cl)n2)c1O | x | x | n | n | n | n
CCOC(=O)c1c(NC(=O)CN2C(=O)C(=O)N(CC(C)C)C2=O)sc(C)c1CC | n | x | n | n | n | n
COc1ccccc1CNS(=O)(=O)c1ccc2[nH]cc(C(=O)O)c(=O)c2c1 | n | n | n | n | 40µM | u
Oc1ccc(Nc2nc3ccccc3nc2Nc2ccc(O)cc2)cc1 | x | n | 50µM | n | u | u
SMILES | L3MBTL1 inh | KDM4E inh | BAZ2B inh | PI5P4K alpha inh | JMJD2A Tudor | HP1b chromo inh
CCOC(=O)CN1C(=O)C(O)=C(C(C)=O)C1c1ccccc1 (configuration not stated) | x | n | 79µM | n | u | n
CCN(CC(=O)Nc1c(F)cccc1F)C(=O)Cn1[nH]c(=O)c2ccccc2c1=O | n | x | n | n | n | n
O=C(CSc1nc2ccccc2c(=O)[nH]1)Nc1ccc(C(=O)O)cc1 | n | n | u | -88 | n | n
O=C(N/N=C/c1cc(Br)cc(Br)c1O)c1cccc(S(=O)(=O)N2CCOCC2)c1 | x | n | n | n | 89.1µM | n
CC1CCN(c2nnc(-n3cccc3CNc3cccc(F)c3)s2)CC1 | x | x | n | x | n | n
COc1ccc(Br)cc1/C=c1\sc2nc(-c3ccco3)nn2c1=O | 7.9µM | n | 16µM | -59 | 45µM | n
CC(C)(C)OC(=O)Cc1nnc(-c2nc3ccccc3[nH]2)s1 | x | x | x | x | n | x
COc1ccc(CC(=O)Oc2ccc(C)cc2Br)cc1OC | x | x | 50µM | n | n | u
CCOc1ccccc1C(=O)N(Cc1cccs1)c1ccc(Cl)cc1 | x | x | n | x | n | n
Cc1ccc(Nc2nc3ccccc3c3nncn23)cc1C | x | x | n | x | n | n
Cc1ccc(C(=O)NC(=S)NNC(=O)c2ccccc2[N+](=O)[O-])cc1 | n | u | n | u | 56µM | n
COc1ccc(Nc2c(-c3ccccn3)nc3ccc(Cl)cn23)cc1 | x | x | 1.58µM | x | u | n
COc1ccc(-n2cc(-c3ccccc3)nc2SCC(=O)Nc2ccccc2)cc1Cl | x | x | u | x | u | n
Cc1sc2ncn(CC(=O)N3CCN(c4ccccc4F)CC3)c(=O)c2c1S(=O)(=O)N1CCN(c2ncccn2)CC1 | x | x | n | x | n | n
O=C(CCS(=O)(=O)c1ccc(Cl)cc1)Nc1nnc(-c2ccco2)o1 | n | x | u | n | u | n
CC(=O)c1cccc(NC(=O)COC(=O)c2cccs2)c1 | u | n | n | n | u | n
Nc1ccc(S(N)(=O)=O)cc1N | x | 7.9µM | u | n | n | n
CCSC(C)CC1CC(=O)CC(=O)C1 (configuration not stated) | n | n | n | n | n | n
NC(=S)NNc1c(F)c(F)c(F)c(F)c1F | n | n | n | -54 | u | u
O=C(CSc1nc2[nH]c(=O)cc(O)c2s1)Nc1cccc(Br)c1 | n | x | n | u | n | n
CCN1C(=O)/C(=C\c2ccco2)C(C(=O)OC)=C1C | n | n | u | n | u | n
CCCN(CCC)CCOc1cc(C)ccc1C(C)C | n | n | u | n | 3.2µM | u
Nc1nc(SCc2ccccc2)ns1 | n[11.4 µM] | n | n | u | 79µM | u
CCOC(=O)C1CCN(Cc2ccc(F)cc2)CC1 | n | n | n | x | 4µM | u
CC(=O)Oc1ccc(N2C(=O)C3C4C=CC(CO)(O4)C3C2=O)cc1 (configuration not stated) | x | n | n | n | 45µM | u
CCc1ccc(NC(=O)c2cnn3c(C)cc(C)nc23)cc1 | x | x | x | x | n | x
CCOC(=O)N1CCc2c(sc3c2c(=O)n(Cc2ccccc2)c(=O)n3CC(=O)Nc2cccc(CC)c2)C1 | x | x | n | x | n | n
CC1(C(=O)NS(=O)(=O)c2cccs2)CCN1C(=O)C1(c2ccc(Cl)cc2)CC1 (configuration not stated) | x | x | x | n | x | x

Screening data from PubChem BioAssay.
